The results in this text go back to PubChem BioAssay (Tox21).

Each structure is given as a SMILES string. Records with an inconclusive call do not appear. Values without a mark were called inactive. Active and inactive are the calls of the source. Calls come from the whole dose curve; as a rule, active = well fitted cell-killing curve with a large enough effect in the repeat runs; inconclusive = weak or mixed curves, or effect the other way; inactive = flat fitted curve, though single readings scatter.
% is set by controls: 0 for no effect and ±100 for the full control effect; potency is the fitted concentration of half-maximal effect.

The nature of the experiment: cAMP Responsive Elements (CRE) small molecule agonists, cell-based qHTS assay: qHTS cell viability counter screen (AID 2060914). Note: nearly all actives have a fitted effect of over 50% in size. The settings on record: CRE-bla HEK293T viability, CellTiter-Glo luminescence, 5 h; series mostly up to 92.4 µM; activity change, negative = cytotoxicity: at the top concentration. In a few lines: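 Luminescence read-out (CellTiter-Glo, 30 min RT) of ATP-based viability in CRE-bla HEK 293T cells, run in the same wells as the β-lactamase reporter assay after 3 h compound treatment at 37 °C.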
For the compound `O=P1(N(CCCl)CCCl)NCCCO1` (stereo not given), the Potency entry is “inactive”. Consider `CCCOCC(=Nc1ccc(Cl)cc1C(F)(F)F)n1ccnc1`, for which the “activity change, negative = cytotoxicity” value is -18.3%. As to `Clc1ccc2ccccc2c1`, the “activity change, negative = cytotoxicity” value is 9.65%. For the compound `c1ccc(OP(Oc2ccccc2)Oc2ccccc2)cc1`, the Potency result was “inactive”.

Take `CC(C)N1C(=O)N(c2ccccc2)CSC1=NC(C)(C)C`: the “activity change, negative = cytotoxicity” value was -18.1%. Turning to `Cc1cc(C)c(C(=O)P(=O)(c2ccccc2)c2ccccc2)c(C)c1`, the “activity change, negative = cytotoxicity” value is -13.1%.

Consider `Cc1ccc(-c2c(Cl)nc(C#N)n2S(=O)(=O)N(C)C)cc1`, for which the “activity change, negative = cytotoxicity” value was -7.66%. Turning to `[Cl-].[Cl-].[Cl-].[Yb+3]`, the “activity change, negative = cytotoxicity” value is 13.6%. As to `CCOP(=S)(OCC)SC(CCl)N1C(=O)c2ccccc2C1=O` (stereo not given), the “activity change, negative = cytotoxicity” value was -7.05%. The same measure, in the same setting: under `Oc1c(Br)c(Br)c(Br)c(Br)c1Br` stands -3.01%; under `CC1(C)[C@H](/C=C2\CCSC2=O)[C@@H]1C(=O)OCc1coc(Cc2ccccc2)c1`, -14.7%.

For the compound `CC(=O)O.CC(=O)O.CC(=O)O.CC(=O)O.CC(=O)O.CC(=O)O.CC(=O)O.O.O.[Cr].[Cr].[Cr]`, the “activity change, negative = cytotoxicity” value was -2.91%.

For `COc1ccc2c(C(=O)c3ccc(Cl)cc3)c(C)n(CC(=O)O)c2c1`, the “activity change, negative = cytotoxicity” value was 0.254% [at 42.5 µM].

Consider `C=C(C)C(=O)OCC(CC)CCCC` (stereo not given), for which the Potency entry was “inactive”. Consider `C[C@H]1C(=O)O[C@@H]2CCN3CC=C(COC(=O)[C@](C)(O)[C@]1(C)O)[C@H]23`, for which the Potency result is “inactive”.

`FC(F)C(F)(F)OCC(Cn1cncn1)c1ccc(Cl)cc1Cl` (stereo not given): the “activity change, negative = cytotoxicity” value was -19%. As for `C[C@@H]1CC[C@@]2(OC1)O[C@H]1[C@@H](O)[C@H]3[C@@H]4CC[C@H]5C[C@@H](O[C@@H]6O[C@H](CO)[C@H](O[C@@H]7O[C@H](CO)[C@@H](O)[C@H](O[C@@H]8OC[C@@H](O)[C@H](O)[C@H]8O)[C@H]7O[C@@H]7O[C@H](CO)[C@@H](O)[C@H](O[C@@H]8O[C@H](CO)[C@@H](O)[C@H](O)[C@H]8O)[C@H]7O)[C@H](O)[C@H]6O)[C@H](O)C[C@]5(C)[C@H]4CC[C@]3(C)[C@H]1[C@@H]2C`, the Potency was 29 µM (active). On to `N#CC(C#N)=NNc1cccc(Cl)c1`, for which the “activity change, negative = cytotoxicity” value is -12.9%. `CC1=NNC(=O)N(/N=C/c2cccnc2)C1`: the “activity change, negative = cytotoxicity” value was -0.939%. In the case of `BrCC1CO1` (stereo not given), the “activity change, negative = cytotoxicity” value was 1.32%.

For the compound `O=S1OC[C@@H]2[C@H](CO1)[C@]1(Cl)C(Cl)=C(Cl)[C@@]2(Cl)C1(Cl)Cl` (stereo not given in full), the “activity change, negative = cytotoxicity” value was -21.1%. For the compound `CCCCCc1cc(O)cc(O)c1`, the “activity change, negative = cytotoxicity” value was 4.31%. Take `O=C(N[C@H]1N=C(c2ccccc2F)c2cccc3c2N(CC3)C1=O)c1cc2ccccc2[nH]1`: the “activity change, negative = cytotoxicity” value was 7.02% [at 42.5 µM].

On to `O=[N+]([O-])c1cccc2c([N+](=O)[O-])cccc12`, for which the Potency was 61.4 µM (active). `O=S1(=O)OCC2C(CO1)C1(Cl)C(Cl)=C(Cl)C2(Cl)C1(Cl)Cl` (stereo not given): the “activity change, negative = cytotoxicity” value was -17.9%. Regarding `C[C@]12CCC(=O)C[C@@H]1CC[C@@H]1[C@@H]2CC[C@]2(C)[C@@H](O)CC[C@@H]12`, the “activity change, negative = cytotoxicity” value is -14.3%.

As for `CC(C)c1ccc(OP(=O)(Oc2ccc(C(C)C)cc2)Oc2ccc(C(C)C)cc2)cc1`, the Potency entry is “inactive”. With `O=c1[nH]c2cc(Cl)ccc2n1C1CCNCC1`, the “activity change, negative = cytotoxicity” value was -5.35% [at 42.5 µM]. `O=NN1CCOCC1`: the Potency entry was “inactive”. For `O=C(Cc1ccccc1)c1ccccc1`, the “activity change, negative = cytotoxicity” value was -6.38%. Regarding `CCCCCCCCCCCC[N+](C)(C)CCOc1ccccc1`, the Potency is 61.1 µM (active). Regarding `O=[N+]([O-])c1ccc(CCl)cc1`, the “activity change, negative = cytotoxicity” value was 2.43%.

Consider `CCN`, for which the “activity change, negative = cytotoxicity” value is 1.08%.

For `CC(=O)[O-].[Tl+]`, the “activity change, negative = cytotoxicity” value is 4.17%.

As to `CCCCc1ccc(O)cc1`, the “activity change, negative = cytotoxicity” value was -9.01%. On to `CN(C)NC(=O)CCC(=O)O`, for which the Potency result was “inactive”.

In the case of `N#Cc1c(-c2ccc(Cl)cc2)[nH]c(C(F)(F)F)c1Br`, the “activity change, negative = cytotoxicity” value is 1.18%. `N#CSCSC#N`: the Potency result is “inactive”.

With `O=C1CC[C@@]2(O)[C@H]3Cc4ccc(O)c5c4[C@@]2(CCN3CC2CC2)[C@H]1O5`, the “activity change, negative = cytotoxicity” value was -19.9% [at 42.5 µM].

Turning to `CC1(C)CCC(Cc2ccc(Cl)cc2)C1(O)Cn1cncn1` (stereo not given), the “activity change, negative = cytotoxicity” value was -16.4%.
